From PubChem BioAssay AID1159580 (chemical genetic matrix, 2015)
Several values for one entry are separate records, joined by “and”; a condition that tells them apart may be missing. Equal entries are not always repeated. In all, about 5,500 compounds went through this assay and about 2,000 (36%) were called active. Roughly 18% stayed inconclusive and do not appear here. Cut-off read from the data, not from the text of the source: active = normalized growth mostly below about 0.91 (no sharp cut-off); inconclusive = no clear call, values can overlap the other calls; inactive = mostly above about 0.92. This is one part of the list.

Experiment: chemical genetic growth profiling, strain panel (AID 1159580);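 note: tested at 20 µM; growth read once vehicle control cultures reached saturation at 30 °C; 1 = growth at the plate median or of vehicle wells; lower values mean less growth of the strain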
Details: growth OD

Measured: normalized growth

O=C(O)C1CCCNC1 (stereo unspecified)
inactive: S. cerevisiae deletion strains, locus YJR075W, strain HOC1, active compounds read low 1.01 | S. cerevisiae deletion strains, locus YKL009W, strain mrt4, active compounds read low 1.02 | S. cerevisiae deletion strains, locus YKL068W, active compounds read low 1.01 | S. cerevisiae deletion strains, locus YKL085W, strain MDH1 (second series), active compounds read low 1.01 | S. cerevisiae deletion strains, locus YKL085W, strain MDH1, active compounds read low 1.01 | S. cerevisiae deletion strains, locus YKL160W, strain elf1, active compounds read low 1.01 | S. cerevisiae deletion strains, locus YKL190W, strain CNB1, active compounds read low 1.01 | S. cerevisiae deletion strains, locus YKR001C, strain vps1, active compounds read low 1.01 | S. cerevisiae deletion strains, locus YKR026C, strain gcn3, active compounds read low 1.03 | S. cerevisiae deletion strains, locus YKR091W, strain srl3, active compounds read low 1.01 | S. cerevisiae deletion strains, locus YLL001W, strain dnm1, active compounds read low 1.04 | S. cerevisiae deletion strains, locus YLL026W, active compounds read low 1.01 | S. cerevisiae deletion strains, locus YLL041C, strain sdh2, active compounds read low 1.02 | S. cerevisiae deletion strains, locus YLR027C, strain aat2, active compounds read low 1.02 | S. cerevisiae deletion strains, locus YLR039C, strain RIC1, active compounds read low 1.01 | S. cerevisiae deletion strains, locus YLR058C, strain SHM2, active compounds read low 1.01 | S. cerevisiae deletion strains, locus YLR102C, strain apc9, active compounds read low 1.01 | S. cerevisiae deletion strains, locus YLR113W, strain HOG1, active compounds read low 1.05 | S. cerevisiae deletion strains, locus YLR221C, strain rsa3, active compounds read low 1.01 | S. cerevisiae deletion strains, locus YLR258W, strain gsy2, active compounds read low 1.02 | S. cerevisiae deletion strains, locus YLR262C, strain YPT6 (second series), active compounds read low 1.01 | S. cerevisiae deletion strains, locus YLR262C, strain YPT6, active compounds read low 1.05 | S. cerevisiae deletion strains, locus YLR268W, strain sec22, active compounds read low 1.04 | S. cerevisiae deletion strains, locus YLR320W, strain mms22, active compounds read low 1.02 | S. cerevisiae deletion strains, locus YLR330W, strain CHS5, active compounds read low 1 | S. cerevisiae deletion strains, locus YLR342W, strain FKS1 (second series), active compounds read low 0.997 | S. cerevisiae deletion strains, locus YLR342W, strain FKS1, active compounds read low 1.01 | S. cerevisiae deletion strains, locus YLR357W, strain rsc2, active compounds read low 1.03 | S. cerevisiae deletion strains, locus YLR370C, strain arc18, active compounds read low 1.02 | S. cerevisiae deletion strains, locus YLR371W, strain rom2, active compounds read low 1.03 | S. cerevisiae deletion strains, locus YLR384C, strain iki3, active compounds read low 1.01 | S. cerevisiae deletion strains, locus YLR418C, strain cdc73, active compounds read low 1.05 | S. cerevisiae deletion strains, locus YML016C, strain PPZ1, active compounds read low 1.01 | S. cerevisiae deletion strains, locus YML032C, strain rad52, active compounds read low 1.04 | S. cerevisiae deletion strains, locus YML120C, strain ndi1, active compounds read low 1.01 | S. cerevisiae deletion strains, locus YML124C, strain tub3, active compounds read low 1.01 | S. cerevisiae deletion strains, locus YMR058W, strain fet3, active compounds read low 1.02 | S. cerevisiae deletion strains, locus YMR078C, strain ctf18, active compounds read low 1.03 | S. cerevisiae deletion strains, locus YMR125W, strain sto1, active compounds read low 1.02 | S. cerevisiae deletion strains, locus YMR129W, active compounds read low 1.03 | S. cerevisiae deletion strains, locus YMR205C, strain PFK2, active compounds read low 1.02 | S. cerevisiae deletion strains, locus YMR223W, strain ubp8, active compounds read low 1.02 | S. cerevisiae deletion strains, locus YMR231W, strain pep5, active compounds read low 1.01 | S. cerevisiae deletion strains, locus YMR263W, strain SAP30, active compounds read low 1.01 | S. cerevisiae deletion strains, locus YMR307W, strain GAS1, active compounds read low 0.992 and 0.991 | S. cerevisiae deletion strains, locus YNL067W, strain RPL9B, active compounds read low 1.01 | S. cerevisiae deletion strains, locus YNL071W, strain lat1, active compounds read low 1.02 | S. cerevisiae deletion strains, locus YNL128W, strain TEP1, active compounds read low 1.02 and 0.999 | S. cerevisiae deletion strains, locus YNL153C, strain GIM3, active compounds read low 1.01 and 1.02 | S. cerevisiae deletion strains, locus YNL175C, strain NOP13, active compounds read low 1.02 | S. cerevisiae deletion strains, locus YNL183C, strain NPR1, active compounds read low 0.935 | S. cerevisiae deletion strains, locus YNL197C, strain WHI3, active compounds read low 1.01 | S. cerevisiae deletion strains, locus YNL209W, strain ssb2, active compounds read low 1.02 | S. cerevisiae deletion strains, locus YNL224C, strain SQS1, active compounds read low 1.03 | S. cerevisiae deletion strains, locus YNL233W, strain BNI4, active compounds read low 1.01 | S. cerevisiae deletion strains, locus YNL248C, strain rpa49, active compounds read low 1 | S. cerevisiae deletion strains, locus YNL250W, strain rad50, active compounds read low 1.02 | S. cerevisiae deletion strains, locus YNL271C, strain bni1, active compounds read low 1.02 | S. cerevisiae deletion strains, locus YNL298W, strain CLA4, active compounds read low 1.02 | S. cerevisiae deletion strains, locus YNL307C, strain MCK1, active compounds read low 1.03 | S. cerevisiae deletion strains, locus YNL322C, strain KRE1 (second series), active compounds read low 1.02 | S. cerevisiae deletion strains, locus YNL322C, strain KRE1, active compounds read low 1.01 | S. cerevisiae deletion strains, locus YNR049C, strain mso1, active compounds read low 1.02 | S. cerevisiae deletion strains, locus YNR052C, strain pop2, active compounds read low 1.02 | S. cerevisiae deletion strains, locus YOL006C, strain TOP1, active compounds read low 1.07 | S. cerevisiae deletion strains, locus YOL012C, strain htz1 1.27 | S. cerevisiae deletion strains, locus YOL147C, strain pex11, active compounds read low 1.02 | S. cerevisiae deletion strains, locus YOR001W, strain rrp6, active compounds read low 1.02 | S. cerevisiae deletion strains, locus YOR061W, strain CKA2, active compounds read low 1.01 | S. cerevisiae deletion strains, locus YOR069W, strain VPS5, active compounds read low 1 | S. cerevisiae deletion strains, locus YOR070C, strain gyp1, active compounds read low 1.02 | S. cerevisiae deletion strains, locus YOR080W, strain dia2, active compounds read low 1.02 | S. cerevisiae deletion strains, locus YOR083W, strain WHI5 (second series), active compounds read low 1.02 | S. cerevisiae deletion strains, locus YOR083W, strain WHI5, active compounds read low 1.01 | S. cerevisiae deletion strains, locus YOR106W, strain vam3, active compounds read low 1.01 | S. cerevisiae deletion strains, locus YOR136W, strain idh2, active compounds read low 1.02 | S. cerevisiae deletion strains, locus YOR144C, strain elg1, active compounds read low 1.02 | S. cerevisiae deletion strains, locus YOR184W, strain ser1, active compounds read low 1.04 | S. cerevisiae deletion strains, locus YOR231W, strain MKK1, active compounds read low 0.999 | S. cerevisiae deletion strains, locus YOR265W, strain rbl2, active compounds read low 1.02 | S. cerevisiae deletion strains, locus YOR270C, strain vph1, active compounds read low 1.04 | S. cerevisiae deletion strains, locus YOR290C, strain snf2, active compounds read low 1.02 | S. cerevisiae deletion strains, locus YOR316C, strain cot1, active compounds read low 1.02 | S. cerevisiae deletion strains, locus YPL051W, strain arl3, active compounds read low 1.02 | S. cerevisiae deletion strains, locus YPL055C, strain LGE1, active compounds read low 1.03 | S. cerevisiae deletion strains, locus YPL078C, strain atp4, active compounds read low 1.03 | S. cerevisiae deletion strains, locus YPL106C, strain sse1, active compounds read low 1.01 | S. cerevisiae deletion strains, locus YPL240C, strain hsp82, active compounds read low 1.03 | S. cerevisiae deletion strains, locus YPL241C, strain CIN2, active compounds read low 1.01 and 1 | S. cerevisiae deletion strains, locus YPL256C, strain CLN2, active compounds read low 0.983 | S. cerevisiae deletion strains, locus YPR119W, strain clb2, active compounds read low 1.03 | S. cerevisiae deletion strains, locus YPR141C, strain kar3, active compounds read low 1.02 | S. cerevisiae deletion strains, locus YPR163C, strain tif3, active compounds read low 1.03 | S. cerevisiae deletion strains, locus YPR167C, strain met16, active compounds read low 1.03 | S. cerevisiae deletion strains, strain wtn01, active compounds read low 1.02 | S. cerevisiae strains, strain wild type, active compounds read low 1.01
